12-LOX inh: Primary qHTS assay for inhibitors of human arachidonate 12S-lipoxygenase (ALOX12): Round 2. Potency, µM (titrated, usually from 108 µM), actives largely listed as inhibitors. purified 12hLO, xylenol orange hydroperoxide absorbance. 580,000 tested, 1.1% active. AID 1671190, 2021
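Purified human 12hLO at 150 nM in 25 mM Hepes, 0.01% Triton X-100, pH 7.0, preincubated 15 min at room temperature with compound. Reaction started with 40 uM arachidonic acid, 30 min at room temperature. Hydroperoxide measured by Fe-xylenol orange, 573/405 nm absorbance ratio.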
Sfp inh: qHTS Assay for Inhibitors of Bacillus subtilis Sfp phosphopantetheinyl transferase (PPTase). 4'-phosphopantetheinyl transferase ffp (Bacillus subtilis), Q9F4F7. Biochemical Sfp PPTase activity, qHTS. Potency, µM, most hits filed as inhibitors. 310,000 tested, 3.5% active. AID 1490, 2009;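 further: the enzyme is Sfp with the accession as filed and its product quenches rhodamine fluorescence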
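Buffer: 50 mM Hepes-Na pH 7.6, 10 mM MgCl2, 0.01% Nonidet P-40, 0.01% BSA. Enzyme 15 nM, pre-exposed to compound 15 min; substrates then added and fluorescence change tracked over 30 min.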
PLK1 PBD block: qHTS for Inhibitors of PLK1-PDB (polo-like kinase 1 - polo-box domain): Primary Screen | Serine/threonine-protein kinase PLK1 (Homo sapiens), P53350 | Plk1 PBD binding of FITC phosphopeptide, fluorescence polarization | Potency, µM, actives largely listed as inhibitors | 360,000 tested, 2.8% active | AID 720504, 2013; further: series mostly up to about 57 µM; nearly all actives have a fitted effect of over 65% in size
Target sequence (P53350 whole entry, looked up, the tested form may be a part): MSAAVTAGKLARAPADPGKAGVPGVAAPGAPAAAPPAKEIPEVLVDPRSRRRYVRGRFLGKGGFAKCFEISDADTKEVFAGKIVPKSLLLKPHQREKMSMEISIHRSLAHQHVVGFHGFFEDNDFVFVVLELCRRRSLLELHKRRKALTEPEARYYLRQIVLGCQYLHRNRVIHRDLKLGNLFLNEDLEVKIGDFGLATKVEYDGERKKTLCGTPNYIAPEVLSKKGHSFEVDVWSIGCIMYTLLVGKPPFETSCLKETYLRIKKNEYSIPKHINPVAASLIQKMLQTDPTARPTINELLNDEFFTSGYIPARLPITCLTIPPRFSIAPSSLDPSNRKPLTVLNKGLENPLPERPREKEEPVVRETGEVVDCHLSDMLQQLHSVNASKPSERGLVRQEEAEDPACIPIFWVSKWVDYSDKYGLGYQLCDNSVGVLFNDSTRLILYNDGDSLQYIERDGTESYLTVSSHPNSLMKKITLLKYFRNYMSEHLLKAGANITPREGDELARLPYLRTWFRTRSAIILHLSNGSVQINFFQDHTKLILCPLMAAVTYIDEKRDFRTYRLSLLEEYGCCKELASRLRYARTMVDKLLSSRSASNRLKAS
VDR inhibitor: Inhibitors of the vitamin D receptor (VDR): qHTS; Vitamin D3 receptor (Homo sapiens), P11473; VDR-SRC2-3 peptide fluorescence polarization, 2 h; Potency, µM, usual class: inhibitors; 400,000 tested, 0.93% active; AID 504847, 2011
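Measured by FP: displacement of SRC2-3 coactivator peptide from VDR by library compounds, following a two-hour ambient incubation.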
Hits are given with their value; – = inactive; ? = inconclusive; · = no result shown; ! = not active in a repeat. The list is not random: actives were taken first. Their share in the collection is about 4.2%. The call rests on the fitted dose curve; in most records, active means well fitted curve in the direction sought with a large enough effect; inconclusive means small, poorly fitted or top-dose-only effect, or another doubt; inactive means no such curve, though single readings can be large; an effect the other way counts as inactive or inconclusive.

SMILES | 12-LOX inh | Sfp inh | PLK1 PBD block | VDR inhibitor
CCCC[C@@H]1C=C(C(=O)O)[C@H](c2ccc(CC)cc2)N1S(=O)(=O)c1ccc(C)cc1 | – | · | – | –
Oc1ccc(/C=N/NC(=S)NCc2ccco2)cc1 | – | – | – | –
O=C(c1ccc2nc(Cc3ccccc3F)oc2c1)N1CCCC1 | – | – | – | –
CCOc1ccc(NC(=S)NS(=O)(=O)c2cc(Br)ccc2OCC)cc1 | ? | · | 11.9µM | ?
CCn1c(CSc2nccn2C)nc2cc(C(=O)O)ccc21 | · | 56µM | – | ?
CN(C)c1ccc(NC(=O)C2C3C=CC(C3)C2C(=O)O)cc1 (stereo not given) | – | 50µM | – | ?
Cc1cc(C)c(S(=O)(=O)NCC2CCC(C(=O)NCCCN3CCC(C)CC3)CC2)c(C)c1 (stereo not given) | – | – | 24µM | ?
O=C(O)c1cccc(N2C(=O)/C(=C/c3ccc(SCc4ccc(Cl)cc4)o3)SC2=S)c1 | 3.55µM | 39.8µM | ? | –
Cc1sc(/N=C/c2ccc(Br)cc2)c(C#N)c1C | 17.8µM | · | · | ·
Nc1nc2ccc(Cl)cc2cc1C(=O)NCCc1ccc(Cl)cc1Cl | – | · | – | ·
CCOC(=O)c1sc(Nc2ccccc2Cl)nc1C | 28µM | – | – | –
O=c1oc2ccccc2c(O)c1/C=N/c1ncccn1 | ? | – | – | –
NC(=O)c1ccc(Oc2ccc3ccc(=O)oc3c2)c([N+](=O)[O-])c1 | ? | – | – | –
O=C(CNC(=O)c1nc[nH]c1C(=O)N1CCc2ccccc2C1)OCc1ccccc1 | – | – | 19µM | 79µM
CC(=O)C1=C(O)C2(C)c3c(O)c(C)c(O)c(C(C)=O)c3OC2CC1=O (stereo not given) | 32µM | · | – | ·
C=Cc1ccc(Cn2c(C)c(CNCc3ccccc3C)c(C(=O)O)c2C)cc1 | ? | · | · | –
O=C(O)C(c1c[nH]c2ccc(OCc3ccccc3)cc12)N1CCN(Cc2ccncc2)CC1 (stereo not given) | – | · | · | ·
O=C(Cc1ccc([N+](=O)[O-])cc1)N1CCCCCC1 | – | – | – | –
O=C1C(=C(I)I)c2ccccc2-c2ccccc21 | 5.6µM | · | 4.7µM | 35µM
Cn1c(=O)c2[nH]c(=S)n(Cc3ccccc3)c2n(C)c1=O | ? | · | – | ?
Cc1cc(C2=NNC(=NC3CC3)SC2)c(C)n1-c1ccccc1F | ? | 44.7µM | 26.7µM | ?
CCCCn1c(=S)[nH]c2c(=O)n(C)c(=O)n(C)c21 | 45µM | · | – | ·
CCCCCCCc1ccc(C2NC(=S)NC3=C2C(=O)c2ccccc23)cc1 (stereo not given) | · | – | 21.2µM | ?
CCN(CC)C(=O)CSc1nc2cc3c(cc2c(=O)n1CCCCCC(=O)NCc1ccc(OC)cc1)OCO3 | ? | – | – | –
O=C1C(=O)c2ccccc2C(O)=C1CC=C(Cl)Cl | ? | · | – | –
SMILES | 12-LOX inh | Sfp inh | PLK1 PBD block | VDR inhibitor
CC(=O)NCC(=O)OCC(=O)c1ccc(Cl)cc1 | – | – | – | –
CCOC(=O)c1oc2nc(C)c3c(c2c1N)CC(C)(C)OC3 | – | – | 11.9µM | ?
CC(Sc1ccc(F)c(Cl)c1)C(=O)NC1CCCC1 (stereo not given) | – | · | · | ·
COc1cc(/C=N/NC(=O)c2ccccn2)cc2c1OCO2 | – | 50.1µM | – | –
O=C(NC(=S)Nc1ccc(N2CCOCC2)cc1)c1cncc(Br)c1 | ? | 56µM | – | –
Cc1[nH]c2ccccc2c1C(=O)CSc1ccc2c(c1)OCCCO2 | 25µM | · | · | ·
CCCS(=O)(=O)c1nc(S(=O)(=O)c2ccc(C)cc2)c(N2CCOCC2)s1 | – | – | – | –
O=C1CN(c2ccccc2)C(=S)N1C(=O)c1ccccc1 | ? | 50µM | 27µM | –
CCCn1c(NCc2ccccn2)nc2ccccc21 | ? | ? | – | –
COc1ccc(-c2cc(C(F)F)n3ncc(C(=O)N4CCc5ccccc54)c3n2)cc1 | – | – | 6.7µM | ?
CCOC(=O)N1CCN(C(=O)c2ccc(CSc3ccc(Cl)cc3)cc2)CC1 | – | ? | 27µM | –
CCCNC(=O)c1cnn2c(C)c(Cc3c(C)cc(C)cc3C)c(C)nc12 | ? | · | · | –
CC(C)N1C(=O)C2(CCCCC2)C1C(=O)NCc1nc2ccccc2n1C (stereo not given) | – | · | · | ·
O=C(NN1CCOCC1)c1ccc(Cl)c(Cl)c1 | – | – | – | –
N#C/C(=N\Nc1cc(Cl)cc(Cl)c1)c1nnc2n1CCCCC2 | 16µM | ? | – | –
Nc1ncc(Br)cc1S(=O)(=O)Nc1cc(C(F)(F)F)cc(C(F)(F)F)c1 | ? | – | 30µM | ?
c1ccc(-c2csc(NC3=NCCCCC3)n2)cc1 | – | – | – | –
CC1=NN(Cc2ccccc2)C(=O)C1C(c1ccc(Cl)cc1)C(C#N)C#N (stereo not given) | 40µM | – | 7.5µM | 40µM
CC(=O)N=Cc1c(C)c(C#N)c(=O)n(C)c1O | – | ? | – | –
Cc1nnc(NC(=O)c2ccc3c(c2)C(=O)N(CCC(C)C)C3=O)s1 | – | – | – | –
CC(Nc1ccc([N+](=O)[O-])cn1)c1ccc(Cl)cc1Cl (stereo not given) | 56.2µM | · | · | ·
c1ccc2c(-n3ccnc3)nc(-c3ccoc3)nc2c1 | ? | – | · | 31.6µM
CCOc1ccc(-c2cc(NC(=O)c3c(F)cccc3F)c(C(=O)O)s2)cc1 | ? | – | 33.6µM | ?
CCCC(=O)c1c[nH]c(C(=O)NCCCN2CCOCC2)c1 | – | – | – | –
COc1ccc(NC(=O)COC(C)=O)cc1Cl | – | – | 27µM | –
SMILES | 12-LOX inh | Sfp inh | PLK1 PBD block | VDR inhibitor
CCOC(=O)c1sc(NC(=O)CSc2nnc(-c3ccco3)n2CC)c(C(=O)OCC)c1C | – | 25.1µM | – | –
NS(=O)(=O)c1ccc(NC(=S)NC(=O)c2ccco2)cc1 | – | 44.7µM! | – | –
O=C1CC(c2ccco2)=Nc2ccccc2N1 | – | 50.1µM | – | –
O=S(=O)(c1ccccc1)C(/C=N\O)/C=C/c1ccccc1 (stereo not given) | ? | 50.1µM | 2.99µM | –
C[C@@H](NC(=O)C1CCCC1)c1onc(-c2ccc(Cl)cc2)c1C(=O)O | – | · | · | ·
NS(=O)(=O)c1ccc(Nc2nc(-c3ccc(O)cc3O)cs2)cc1 | – | – | – | –
CCN(CC)S(=O)(=O)c1cccc(-c2n[nH]c(=S)n2/N=C/c2ccc(Br)cc2)c1 | – | – | 21.2µM | –
N#Cc1cc2c(nc1SCc1ccccc1)CCCCC2 | – | – | 3.8µM | –
O=C(O)c1cc(S(=O)(=O)Nc2ccccc2C(=O)O)ccc1O | – | – | ? | –
Cc1cc(C)n2ncc(C(=O)Nc3ccc(Cl)c(Cl)c3)c2n1 | – | – | ? | –
[N-]=[N+]=Nc1ccc(C(=O)CSC[C@H](NC(=O)CC[C@H](N)C(=O)O)C(=O)NCC(=O)O)cc1 | · | · | · | 45µM
CC(C)c1ccc(Nc2cc(C(=O)NCc3cccs3)c3ccccc3n2)cc1 | – | · | · | –
O=C(NC(=S)N1CCCC1)c1ccccc1 | – | – | – | –
CCc1c(C)sc(NC(=O)c2cc(C)no2)c1C#N | – | ? | 30µM | –
Cc1ccc(-c2nnc(-c3ccccc3)c(-c3ccccc3)n2)cc1 | – | – | – | –
COCCNC(=O)Cc1ccc(Br)cc1 | ? | – | – | –
CCOc1cc(/C=C2\C(=N)N3N=C(N4CCCCC4)SC3=NC2=O)ccc1OC(=O)c1ccco1 | – | ? | ? | –

Screens from PubChem.
